Calls of active or inactive are those of the source.

In PubChem BioAssay one finds composite z-score and z-score data, which are given here for 13 compounds.

For assay [1], the system named is Plasmodium falciparum Sir2 (PF13_0152, Sir2A). The assay can be described thus: Plasmodium falciparum Sir2A binding compounds – biochemical, small-molecule microarray, 635 nm fluorescence, primary screen (AID 1098).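 Further: score merges spot fluorescence intensity with its signal-to-noise ratio.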 Conditions: fluorescence 635 nm, higher = more signal.
Assay [2] can be described thus: probe aDKK1 binding to arrayed compounds – biochemical, biotinylated probe, 635/667 nm fluorescence, primary screen (AID 1099).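 Further: score merges 667nm spot fluorescence with signal to noise across triplicate slides; reference of the scale not given here.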 Conditions: small-molecule microarray, higher = more signal.
A short description of assay [3]: probe aCHRDL2 binding to arrayed compounds – biochemical, biotinylated probe, 635/667 nm fluorescence, primary screen (AID 1100). Conditions: small-molecule microarray, higher = more signal.
A short description of assay [4]: change in splice reporter luminescence, either direction, cell-based, HEK293, spliceosome inhibition project, primary screen (AID 1101).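 Further: HEK293 cells carrying a splicing-competent luciferase reporter gene; test concentration not given here.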 Conditions: HEK293 splicing luciferase reporter, 24 h, higher = more signal, called active from +8 up or from −8 down. Background: A reporter such as luciferase makes a cellular process visible.
Assay [5] concerns the target Fibroblast growth factor 10 (Homo sapiens) (UniProt O15520). The assay can be described thus: compounds binding fibroblast growth factor 10 – biochemical, small-molecule microarray, 635 nm fluorescence, primary screen (AID 1102). Conditions: FGF10 binding, fluorescence 635 nm, higher = more signal.
The test system of assay [6] is glycogen synthase kinase-3 (GSK3A per assay name; protocol says GSK3B). The assay is described as follows: compounds binding glycogen synthase kinase-3 – biochemical, small-molecule microarray, 635 nm fluorescence, GSK3A, primary screen (AID 1103). Further: the record names both GSK3A and GSK3B. Conditions: fluorescence 635 nm, higher = more signal.
The target of assay [7] is Epidermal growth factor receptor (Homo sapiens) (UniProt P00533). The assay can be described thus: compounds binding epidermal growth factor receptor – biochemical, small-molecule microarray, 635 nm fluorescence, primary screen (AID 1104).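 Further: score merges 667 nm emission intensity with spot signal to noise over triplicate slides.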 Conditions: EGFR binding, higher = more signal.
Chain of Epidermal growth factor receptor (Homo sapiens) (P00533 whole entry, looked up): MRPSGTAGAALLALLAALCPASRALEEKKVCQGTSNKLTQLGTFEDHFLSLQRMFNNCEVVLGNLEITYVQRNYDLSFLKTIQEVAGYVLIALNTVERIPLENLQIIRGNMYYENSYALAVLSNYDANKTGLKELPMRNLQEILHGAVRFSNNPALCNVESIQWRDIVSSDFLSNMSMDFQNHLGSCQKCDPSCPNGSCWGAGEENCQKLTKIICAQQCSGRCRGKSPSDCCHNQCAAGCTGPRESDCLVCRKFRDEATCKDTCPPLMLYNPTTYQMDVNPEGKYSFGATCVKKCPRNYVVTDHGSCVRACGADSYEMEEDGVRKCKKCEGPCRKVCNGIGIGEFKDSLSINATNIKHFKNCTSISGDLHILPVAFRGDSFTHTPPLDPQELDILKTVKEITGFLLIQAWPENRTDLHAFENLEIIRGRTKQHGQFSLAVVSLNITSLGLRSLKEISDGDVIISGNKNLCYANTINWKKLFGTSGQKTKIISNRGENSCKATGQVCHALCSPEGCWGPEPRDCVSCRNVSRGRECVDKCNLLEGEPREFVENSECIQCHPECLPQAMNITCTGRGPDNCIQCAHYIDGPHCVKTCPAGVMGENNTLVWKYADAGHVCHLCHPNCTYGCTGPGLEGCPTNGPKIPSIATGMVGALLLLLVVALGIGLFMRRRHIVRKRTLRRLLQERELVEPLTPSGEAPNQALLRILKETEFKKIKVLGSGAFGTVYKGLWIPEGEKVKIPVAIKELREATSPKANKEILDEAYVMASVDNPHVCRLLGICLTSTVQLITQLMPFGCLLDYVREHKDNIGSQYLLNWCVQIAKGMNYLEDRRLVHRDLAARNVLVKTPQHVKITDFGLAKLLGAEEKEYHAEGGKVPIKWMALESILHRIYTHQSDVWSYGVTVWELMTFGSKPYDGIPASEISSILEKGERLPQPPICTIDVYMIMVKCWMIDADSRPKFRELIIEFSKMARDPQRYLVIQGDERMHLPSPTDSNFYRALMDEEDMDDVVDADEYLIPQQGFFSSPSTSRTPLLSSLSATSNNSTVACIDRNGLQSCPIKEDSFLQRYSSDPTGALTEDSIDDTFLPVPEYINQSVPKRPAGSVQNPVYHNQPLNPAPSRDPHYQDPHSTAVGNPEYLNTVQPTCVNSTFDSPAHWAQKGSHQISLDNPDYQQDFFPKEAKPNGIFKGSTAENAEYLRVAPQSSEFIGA
Assay [8] deals with Follistatin-related protein 3 (Homo sapiens) (UniProt O95633). The assay is described as follows: compounds binding follistatin-related protein 3 – biochemical, small-molecule microarray, 635 nm fluorescence, primary screen (AID 1105).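 Further: score merges emission near 667 nm and signal to noise per printed spot across three slides.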 Conditions: FSTL3 binding, higher = more signal.
Chain of Follistatin-related protein 3 (Homo sapiens) (O95633 whole entry, looked up): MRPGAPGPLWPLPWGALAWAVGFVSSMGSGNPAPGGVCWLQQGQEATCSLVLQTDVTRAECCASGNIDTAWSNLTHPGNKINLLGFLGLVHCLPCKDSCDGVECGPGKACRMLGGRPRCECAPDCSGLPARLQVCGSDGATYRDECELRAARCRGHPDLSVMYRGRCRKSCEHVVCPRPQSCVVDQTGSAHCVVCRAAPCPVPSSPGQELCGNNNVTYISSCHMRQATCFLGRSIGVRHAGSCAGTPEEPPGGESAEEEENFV
Assay [9] deals with Dickkopf-related protein 1 (Homo sapiens) (UniProt O94907). The assay is described as follows: small molecules binding DKK1 protein – biochemical, small-molecule microarray, 635 nm fluorescence scan, primary screen (AID 1106).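 Further: score merges emission near 667 nm with signal to noise over three replicate slides.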 Conditions: higher = more signal.
Chain of Dickkopf-related protein 1 (Homo sapiens) (O94907 whole entry, looked up): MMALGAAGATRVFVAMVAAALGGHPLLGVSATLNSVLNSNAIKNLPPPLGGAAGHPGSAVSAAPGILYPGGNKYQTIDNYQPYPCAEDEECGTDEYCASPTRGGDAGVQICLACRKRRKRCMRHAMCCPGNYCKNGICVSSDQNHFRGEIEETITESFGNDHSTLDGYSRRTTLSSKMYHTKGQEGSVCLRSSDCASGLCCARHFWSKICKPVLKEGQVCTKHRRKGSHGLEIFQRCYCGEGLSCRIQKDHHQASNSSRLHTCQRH
Assay [10] deals with Inhibin beta A chain (activin A). The assay can be described thus: small molecules binding activin A – biochemical, small-molecule microarray, 635 nm fluorescence scan, primary screen (AID 1107).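 Further: mouse activin A protein probed at 4.33 µg/mL on printed slides; score merges bound-protein fluorescence near 667 nm with spot signal-to-noise.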 Conditions: INHBA, higher = more signal.

Chain of Fibroblast growth factor 10 (Homo sapiens) (O15520 whole entry, looked up): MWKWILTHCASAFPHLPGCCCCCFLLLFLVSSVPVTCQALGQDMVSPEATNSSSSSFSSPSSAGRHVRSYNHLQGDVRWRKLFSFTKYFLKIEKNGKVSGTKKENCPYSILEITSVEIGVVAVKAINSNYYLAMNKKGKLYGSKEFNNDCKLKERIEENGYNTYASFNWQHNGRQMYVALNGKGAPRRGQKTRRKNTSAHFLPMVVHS

For `CCCCN1CC=CC23O[C@@H]4C=CCOC(=O)[C@@H]4[C@H]2C(=O)N(CCCCCCO)[C@@H]3C1=O` (stereo not given in full), the composite z-score in assay [1] was 1.77; in [2] it was 0.159; in [3] it was 0.552; in assay [5], -0.988; in assay [6], -1; in assay [7] it was -1.5. Moreover, the composite z-score in assay [8] is -1.38; in assay [9] it was -1.28; in [10], 0.65. For the same compound, the z-score in assay [4] was 0.381 (inactive).

Consider `CCOc1cc(C(O)C2C=CC3C(=O)N(c4ccccc4)C(=O)C3N2Nc2ccc(C(C)C)cc2)ccc1O` (stereo not given), for which the composite z-score in assay [1] is 1.5; in [2] it was 0.712; in [3], 1.01; in [5], 0.726; in [6], 1.05; in [7], 0.147. In addition, the composite z-score in assay [8] was 0.912; in [9] it was -0.332; in assay [10], 0.73. Besides, in assay [4], the z-score is 0.21 (inactive).

`COc1ccccc1CN1C(=O)c2ccccc2[C@@]2(Cc3ccccc3N(CCCN(C)C)C2=O)[C@@H]1c1ccc(CO)cc1`: the composite z-score in assay [1] was 0.269; in assay [2], -0.169; in [3], -0.649; in assay [5], 0.165; in assay [6], 0.0081; in assay [7], 0.237. Further, the composite z-score in [8] was found to be 0.76; in [9] it was 1.05; in assay [10] it was 1.19. Moreover, in assay [4], the z-score is -0.706 (inactive).

On to `COc1cc(CO)cc(I)c1O[C@H]1C=C(C(=O)NCCO)C[C@@H](NC[C@@H]2CCCO2)[C@@H]1O`, for which the composite z-score is 0.922 in assay [1]; -0.349 in assay [2]; -0.204 in [3]; 0.671 in assay [5]; 0.0227 in [6]; -0.0367 in [7]. The composite z-score is 0.334 in assay [8], 0.17 in [9] and -0.0437 in assay [10]. For the same compound, the z-score in assay [4] is -0.466 (inactive).

With `C=CC[C@@]1(C(=O)N2CCCCC2)N=C(c2ccc(OCCCO)cc2)O[C@@H]1c1ccccc1N=[N+]=[N-]`, the composite z-score in [1] came out at 0.763; in [2], 1.19; in assay [3], 1.07; in [5] it was 0.925; in assay [6], 0.742; in assay [7], 0.249. The composite z-score in assay [8] was 0.657; in [9], -0.0197; in [10], 1.03. In addition, the z-score in assay [4] was -0.212 (inactive).

As to `COc1ccc([Si](C)(C)[C@H]2[C@H](CCO)O[C@@]3(C(=O)N(Cc4ccccc4)c4ccc(N5CCCCC5=O)cc43)[C@@H]2C)cc1`, the composite z-score in assay [1] was 1.06; in [2], -0.0725; in [3], 0.104; in assay [5], 0.884; in assay [6], 0.737; in assay [7], 0.199. The composite z-score in assay [8] is 0.579; in [9], -0.0075; in [10], 0.301. In assay [4], the z-score was -2.11 (inactive).

Turning to `[N-]=[N+]=Nc1ccccc1C[C@@]1(C(=O)N2CCCCC2)N=C(c2ccc(OCCCO)cc2)O[C@@H]1c1ccccc1N=[N+]=[N-]`, the composite z-score stood at 0.95 in assay [1]; 1.32 in assay [2]; 1.32 in assay [3]; 0.914 in assay [5]; 1.05 in [6]; 0.105 in [7]. Also, the composite z-score in assay [8] was 0.673; in assay [9] it was -0.0252; in assay [10], 1.59. Besides, in [4], the z-score is 0.766 (inactive).

For `CC=CC(O)C1C=CC2C(=O)N(C)C(=O)C2N1N(c1ccccc1)c1ccccc1` (stereo not given), the composite z-score in assay [1] was 0.293; in assay [2] it was -0.0262; in assay [3], 0.211; in assay [5], 0.128; in [6], -0.343; in assay [7], 1.19. Also, the composite z-score in [8] was -0.315; in assay [9], 0.653; in [10] it was 1.12. Also, in assay [4], the z-score is 1.06 (inactive).

For the compound `COC(=O)c1c(CC[C@@H](CO)NC(=O)N[C@H](Cc2ccccc2)Cn2cc(-c3ccccn3)nn2)oc(C(C)=O)c1C(=O)OC`, the composite z-score in assay [1] is 1.48; in assay [2], -0.123; in assay [3], -0.379; in assay [5] it was 0.384; in [6] it was 0.17; in assay [7] it was -0.371. Also, the composite z-score in [8] is -0.15; in assay [9], -0.328; in assay [10], -0.285. In assay [4], the z-score is 1.01 (inactive).

Turning to `CO[C@H]1O[C@H](CO)[C@@H](OC(=O)Nc2ccccc2)[C@@H]2OC(=O)[C@@H](Cc3ccc4ccccc4c3)C/C=C/C[C@H](Cc3ccc4ccccc4c3)C(=O)O[C@@H]12`, the composite z-score in [1] turned out to be 1.08; in assay [2] it was 0.134; in assay [3], 0.402; in assay [5], 1.08; in [6], 0.899; in [7], 0.204. Moreover, the composite z-score in [8] is 0.531; in assay [9], -0.112; in assay [10] it was 0.962. The z-score in assay [4] is -0.916 (inactive).

For `CN1C(=O)C2C=CC(C(O)c3ccc(F)cc3)N(N(c3ccccc3)c3ccccc3)C2C1=O` (stereo not given), the composite z-score in assay [1] was 1.46; in assay [2], 0.303; in [3] it was 1.03; in assay [5], 0.103; in assay [6] it was 0.0581; in [7] it was -0.329. Also, the values for the composite z-score in assay [8], in assay [9] and in [10] were 0.549, -0.742 and 0.984, respectively. Also, the z-score in assay [4] is 1.9 (inactive).

`CCOc1ccc(N2C(=O)CSC2c2cccc([N+](=O)[O-])c2)cc1` (stereo not given): the composite z-score in assay [1] is 0.891; in [2], -0.117; in assay [3], -0.0935; in assay [5], 0.344; in assay [6] it was 0.0863; in assay [7], 0.354. In addition, the composite z-score in assay [8] was 0.241; in assay [9], 0.168; in [10], -0.0762. In addition, in assay [4], the z-score is -0.105 (inactive).

Take `CC(C)C(=C=CC[C@H](O)c1ccc(CO)o1)CCO`: the composite z-score in assay [1] is 0.458; in [2], -0.288; in [3], -0.471; in assay [5], 0.494; in [6], 0.621; in assay [7], -0.115. Besides, the composite z-score in [8] was 0.402; in [9] it was 0.0097; in assay [10] it was 0.411. The z-score in assay [4] is 0.241 (inactive).
